Experimental data: PubChem BioAssay AID577 (University of Pittsburgh Molecular Library Screening Center, 2007)
Hit rate of the full screen: of about 65,000 compounds, about 120 (0.18%) were called active. For the sample, actives were picked, then their nearest neighbours and some compounds at random. Values without a mark were called inactive. Cut-off read from the data, not from the text of the source: active = z-score below about -3; inactive = the rest.

Biological target: Genome polyprotein (West Nile virus) (UniProt P06935)
Sequence (P06935 1371-1501 limits assumed): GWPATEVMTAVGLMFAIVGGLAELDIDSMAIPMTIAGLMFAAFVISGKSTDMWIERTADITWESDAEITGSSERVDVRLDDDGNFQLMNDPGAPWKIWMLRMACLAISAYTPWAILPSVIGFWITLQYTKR
Sequence (P06935 1502-1679 limits assumed): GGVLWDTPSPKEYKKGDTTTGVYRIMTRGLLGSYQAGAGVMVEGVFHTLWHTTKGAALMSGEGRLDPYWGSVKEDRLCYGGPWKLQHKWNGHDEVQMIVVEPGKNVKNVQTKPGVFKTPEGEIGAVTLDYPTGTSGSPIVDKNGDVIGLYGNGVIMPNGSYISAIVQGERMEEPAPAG
Test: West Nile NS2B-NS3 proteinase blockers – biochemical, fluorogenic substrate, primary screen (AID 577)
Settings: WNV NS2B-NS3 protease, fluorogenic substrate Ex360/Em465; active compounds read low

Going from `C[C@H](NC(=O)NCCc1ccccc1)C(=O)O` to `CC(=O)c1ccc(NC(=O)N[C@@H](Cc2ccccc2)C(=O)O)cc1`, the z-score rises from 0.46 to 1.38.

Going from `CC(=O)Nc1cccc2c1[n+]([O-])c(C)c(C)[n+]2[O-]` to `Cc1ccc(F)cc1NC(=O)c1cccc(N(C)C)c1`, the z-score falls from 1.06 to -0.19.

First: CC(NC(=O)CN1CCN(Cc2ccc(Cl)cc2)C1=O)c1ccc2c(c1)OCCO2 (centres undefined)
Second: CC(C)CNS(=O)(=O)c1ccc(OCC(=O)Nc2ccc3c(c2)OCO3)c(Cl)c1
The z-score of the first is higher: 0.67 for the first, 0.53 for the second.

First: COc1ccc(OC)c(-n2cc3c(=O)n(C)c(=O)n(C)c3c2)c1
Second: CC(C)c1ccc(NS(=O)(=O)c2cn(C)c(=O)n(C)c2=O)cc1
The z-score of the first is higher: 0.45 for the first, -1.04 for the second.

Going from `C=C(C)COc1ccc(-c2n[nH]c(C)c2-c2ccccc2OC)c(O)c1` to `CCOc1ccccc1Oc1cn[nH]c1-c1ccc(OC)cc1O`, the z-score falls from 0.16 to -0.64.

Going from `COc1ccc(CC(NC(C)=O)C(=O)NC2CCN(C(=O)Nc3ccc(C#N)cc3)CC2)cc1OC` (centres undefined) to `COc1ccc(CCNS(=O)(=O)c2ccc(F)cc2)cc1OC`, the z-score rises from -0.8 to -0.37.

First: Cc1cc(NC(=O)CCC(=O)N(c2cccc(F)c2)C(C(=O)NC2CCCC2)c2ccncc2)no1 (centres undefined)
Second: Cc1ccc(C(C(=O)NC2CCCC2)N(Cc2ccco2)C(=O)CCC(=O)Nc2ccccn2)cc1 (centres undefined)
The z-score of the first is higher: 1.41 for the first, 0.98 for the second.

First: CCOc1ccc(-c2nnc(-c3ccco3)o2)cc1
Second: COc1ccc(CC(=O)Nc2ccc(-c3nnc(-c4ccc(C)cc4)o3)cc2)cc1
The z-score of the first is lower: -0.08 for the first, 0.17 for the second.

Compared with `CCCn1c(O)c(CN2CCCC(C)C2)c(C)c(C#N)c1=O` (centres undefined), `CC1CCN(Cc2nc3c(c(=O)n(C)c(=O)n3C)n2Cc2cccc3ccccc23)CC1` is lower in z-score: -0.51 for the first, -0.71 for the second.

Compared with `Clc1ccc(Cc2nn3c(-c4ccncc4)nnc3s2)cc1`, `Fc1ccc(OCc2nn3c(Cn4nnc5ccccc54)nnc3s2)cc1` is higher in z-score: 0.04 for the first, 1.56 for the second.

Compared with `O=C(O)C1OC(C(=O)O)C2C1C(F)(F)C2(F)F` (centres undefined), `O=C(O)C1CC(=O)N(Cc2cccnc2)C1` (centres undefined) is lower in z-score: 1.24 for the first, -0.77 for the second.

Going from `CC1CSc2nnc(CCc3ccccc3)n21` (centres undefined) to `c1ccc(CCC2=NCCn3cccc32)cc1`, the z-score rises from -0.75 to -0.03.

Going from `CCOC(=O)C1CCCN(C(=O)c2ccc(CS(=O)(=O)c3ccc(Br)cc3)o2)C1` (centres undefined) to `O=C(NCc1cccnc1)c1ccc(CS(=O)(=O)c2ccc(Br)cc2)o1`, the z-score rises from -0.97 to -0.48.

Going from `COc1cc2c(cc1NC(=O)CN1CCN(S(=O)(=O)c3ccc(F)cc3)CC1)oc1ccccc12` to `CCOC(=O)N1CCN(C(=O)c2ccc(S(=O)(=O)c3ccc(C)cc3)c(NC(C)=O)c2)CC1`, the z-score rises from -0.05 to 0.25.

First: CC(=O)N1C(=O)C2(Nc3ccccc3N2)c2ccccc21
Second: CC(C)n1c(C(O)c2ccccc2)nc2ccccc21 (centres undefined)
The z-score of the first is higher: -0.34 for the first, -1.05 for the second.

First: O=S(=O)(NCc1ccccn1)c1ccc(F)cc1
Second: O=C(Nc1cccc(Cl)c1)OCc1ccccn1
The z-score of the first is lower: -0.56 for the first, 0.46 for the second.

First: Cc1cc(=O)n2c3c(cccc13)CCC2
Second: Cn1c(=O)c2[nH]c(NCC3CCCO3)nc2n(-c2ccccc2)c1=O (centres undefined)
The z-score of the first is lower: -0.73 for the first, -0.17 for the second.

Compared with `CCCCc1nc2ccccc2c(NC(=O)CN2CCN(C)CC2)c1CCC`, `CCCCn1c(CCCNC(=O)CC)nc2ccccc21` is higher in z-score: -1.27 for the first, 0.2 for the second.

Going from `CCCC(=O)Nc1cccc(-c2cn3ccsc3n2)c1` to `O=C(NCc1cn2ccsc2n1)Nc1ccc(Cl)cc1`, the z-score rises from -1.1 to -0.25.

Going from `CCOc1ccc(NC(=O)Nc2cc(C)on2)cc1` to `CCCOc1ccc(NC(=O)C2CCCNC2=O)cc1` (centres undefined), the z-score falls from 0.95 to 0.11.

First: Cn1c(=O)c2c(ncn2CC(=O)N2CCN(c3ccccc3)CC2)n(C)c1=O
Second: O=C(c1ccccc1)c1cccn1CC(=O)N1CCN(c2ccc(F)cc2)CC1
The z-score of the first is higher: 0.25 for the first, -1.05 for the second.

Going from `COC(=O)c1cc(NC2c3ccccc3C(=O)N2c2ccc(Cl)cn2)cc(C(=O)OC)c1` (centres undefined) to `O=C1CC(Cc2ccccc2)C(=O)N1c1ccc(Cl)cn1` (centres undefined), the z-score falls from -0.39 to -1.5.

Going from `CC(C)(C)c1ccc(C(=O)NCCC(=O)NCc2ccco2)cc1` to `CSCCC(NC(=O)C1CCC(C)CC1)C(=O)NCc1ccco1` (centres undefined), the z-score rises from 0.25 to 0.29.

Compared with `CCCN(CCC)CCNC(=O)c1cc2c(C)nc3ccccc3c2o1`, `Cc1c(C(=O)NCC2CCCO2)sc2nc(-c3ccccc3)cn12` (centres undefined) is lower in z-score: 0.99 for the first, 0.86 for the second.

Going from `Cc1cc2cc(CN(Cc3cccs3)Cc3nnnn3CC3CCCO3)c(=O)[nH]c2cc1C` (centres undefined) to `CCOC(=O)Cn1c(CN(Cc2ccccc2)Cc2ccccc2)nc2c1c(=O)[nH]c(=O)n2C`, the z-score rises from -0.04 to 1.45.

First: CC(C)CCNC(=O)CN(C(=O)Cn1nnc(-c2ccc(F)cc2)n1)C1CCCC1
Second: CCC(=O)N1CCN=C1SCc1ccc(F)cc1
The z-score of the first is lower: -0.44 for the first, 0.56 for the second.

First: CCOC(=O)C1CCCN(C(=O)CN(c2ccc(OC)cc2)S(=O)(=O)c2c(C)noc2C)C1 (centres undefined)
Second: Cc1ccc(NC(=O)C2CCCN(S(=O)(=O)c3c(C)noc3C)C2)c(C)c1 (centres undefined)
The z-score of the first is higher: -0.04 for the first, -1.04 for the second.

First: Cc1cc(C)c(C)c(S(=O)(=O)Nc2ccc(O)cc2)c1C
Second: CCOC(=O)c1ccc(Nc2cc(C)nc3nc(C)nn23)cc1
The z-score of the first is lower: -1.62 for the first, -0.96 for the second.

First: CC(C(=O)N1CCOCC1)N1c2cccc3cccc(c23)S1(=O)=O (centres undefined)
Second: CCC(C(=O)N1CCOCC1)n1c(C(=O)OC)cc2occc21 (centres undefined)
The z-score of the first is higher: -0.43 for the first, -1.12 for the second.

First: CCCOc1ccc(Cn2c(O)cc(=O)[nH]c2=O)cc1
Second: CCc1nc2oc3ccccc3c(=O)c2c(=O)n1Cc1ccc(OC)cc1
The z-score of the first is higher: 0.4 for the first, -0.51 for the second.

Compared with `COc1ccc(CCN=C2SCC(=O)N2C)cc1OC`, `COc1ccc(CCNC(=O)CSc2nnc(-c3cccc(F)c3)o2)cc1OC` is higher in z-score: -0.84 for the first, 0.62 for the second.

First: Cn1c(=O)[nH]c(=O)c2c1nc(NCCCn1ccnc1)n2Cc1cccc(Br)c1
Second: COCCn1c(CN(Cc2ccccc2)Cc2ccccc2)nc2c1c(=O)n(C)c(=O)n2C
The z-score of the first is lower: -0.12 for the first, 0.73 for the second.

Going from `CC(=O)Oc1ccc2c(C)c(CC(C)O)c(=O)oc2c1` (centres undefined) to `CCOC(=O)c1sc(=S)n2c1[nH]c(=O)c1ccc(C(=O)OC)cc12`, the z-score falls from 5.37 to 0.38.

First: COC(=O)c1ccccc1NC(=O)CSc1ccccn1
Second: O=C(COc1ccc(Cl)cc1)Nc1ccccc1CO
The z-score of the first is lower: -0.33 for the first, 1.62 for the second.

First: Cn1cccc1Cc1nnc(SCC(=O)NCCc2ccccc2)n1-c1ccc(F)cc1
Second: Cc1ccc(-n2c(Cc3cccs3)nnc2SCC(=O)OC(C)C)cc1
The z-score of the first is higher: -0.68 for the first, -0.91 for the second.

Going from `CC(=O)C1=C(O)C(=O)N(c2ccc(S(N)(=O)=O)cc2)C1c1ccccc1F` (centres undefined) to `O=C(Nc1nnc(-c2ccc(Cl)cc2)o1)c1ccccc1Br`, the z-score rises from -0.26 to 2.56.

Compared with `CN(C)c1nc(N)nc(CSc2nnnn2-c2cccc3ccccc23)n1`, `CCOc1ccc(OCC)c(NC(=O)CSc2nnc(Cn3cnc4ccccc43)n2C)c1` is higher in z-score: -0.13 for the first, 1.68 for the second.

Compared with `CS(=O)(=O)c1ccc2nc(NC(=O)C3CCCCC3)sc2c1`, `CCn1cc(C(=O)NC2CCCCCC2)c(=O)c2cc(S(=O)(=O)N3CCCCC3)ccc21` is lower in z-score: -0.5 for the first, -1.17 for the second.

Compared with `CCC(C)(NC(=O)c1ccccn1)C(=O)NC1CCCCC1` (centres undefined), `O=C(CC1OC(=O)c2ccccc21)NC1CCCCC1` (centres undefined) is lower in z-score: 0.53 for the first, -0.53 for the second.

Compared with `O=C(Nc1ccc2c(c1)OCO2)C1CC(c2c(F)cccc2Cl)=NO1` (centres undefined), `COc1cccc(-c2nc(S(=O)(=O)c3ccccc3)c(N3CCOCC3)o2)c1` is lower in z-score: 1.16 for the first, -0.88 for the second.

First: CCSC1(SCC)N=C(N)C2(C#N)C(c3ccccc3)NC(C)=CC12C#N (centres undefined)
Second: O=C1CCC(Cc2ccccc2)N1 (centres undefined)
The z-score of the first is lower: -1.23 for the first, 0.78 for the second.

`O=C(NCC1CCCO1)C(C(=O)c1ccccc1)n1cc(Cl)ccc1=O` (centres undefined) and `O=C(CSC1=Nc2ccccc2C2=NC(c3ccccc3)C(=O)N12)NCC1CCCO1` (centres undefined) are the same in z-score: -0.94 for the first, -0.94 for the second.

Going from `CCn1cc(C(=O)N2CCN(C3CCCCC3)CC2)c2cc(OC)c(OC)cc2c1=O` to `O=C(NC1CCCCC1)N1CCc2[nH]c3ccccc3c2C1`, the z-score rises from 0.44 to 0.65.

First: O.O.O.O=S(=O)([O-])OC[C@H]1O[C@@H](O[C@]2(COS(=O)(=O)[O-])O[C@H](OS(=O)(=O)[O-])[C@@H](OS(=O)(=O)[O-])[C@@H]2OS(=O)(=O)[O-])[C@H](OS(=O)(=O)[O-])[C@@H](OS(=O)(=O)[O-])[C@@H]1OS(=O)(=O)[O-].[Al]
Second: Cc1ccccc1-c1nc(CS(=O)(=O)CC(=O)N2CCc3ccccc3C2)c(C)o1
The z-score of the first is lower: -0.72 for the first, -0.21 for the second.

Compared with `COc1cccc(-c2nn(C)c3sc(C(=O)N4CCN(c5ccccc5)CC4)cc23)c1`, `Cn1nc(-c2ccc(N3CCOCC3)c(NC(=O)c3ccccc3)c2)c2ccccc2c1=O` is higher in z-score: -0.13 for the first, -0.07 for the second.

First: O=C(O)C1CCN1C1CCCCC1 (centres undefined)
Second: Brc1cnc(N2CCCC2)nc1N1CCCCC1
The z-score of the first is higher: -0.3 for the first, -0.6 for the second.

First: Oc1ccc(Cl)cc1/C=N/c1nc2ccccc2[nH]1
Second: c1ccc(-c2cn3cccnc3n2)cc1
The z-score of the first is lower: -0.26 for the first, 1.38 for the second.

Going from `CCOC(=O)C1CCN(C(=O)CC2C(=O)N(Cc3ccccc3)C(C)c3nc4ccccc4n32)CC1` (centres undefined) to `Cc1nn(Cc2ccccc2)c(Cl)c1C(=O)OC1CCOC1=O` (centres undefined), the z-score rises from -0.76 to 0.09.

Compared with `CSc1sc(C)cc1C1C(C#N)=C(N)N(c2cccnc2)C2=C1C(=O)CCC2` (centres undefined), `COc1ccc(/C(O)=C2/C(=O)C(=O)N(c3nc(C)c(C)s3)C2c2ccco2)cc1` (centres undefined) is lower in z-score: 0.7 for the first, -0.46 for the second.

Going from `CCC(C)n1[nH]c(=O)c2c(C)cc(C)nc21` (centres undefined) to `Cc1ccc(C)c(NC(=O)C2CC(=O)N(C(C)C)C2)c1` (centres undefined), the z-score falls from 0.11 to -0.7.

First: CCOC(=O)c1sc(NC(=O)C(CC)Sc2nccn2C)nc1C (centres undefined)
Second: CCN(CC)C(=O)CSc1nnc(-c2cnccn2)n1-c1ccc(C)cc1
The z-score of the first is lower: 0.77 for the first, 0.78 for the second.

First: CCCOc1ccc2c3c(c(=O)oc2c1OCCC)CCC3
Second: CCCCOC(=O)NCN1C(=O)C2C3C=CC(C3)C2C1=O (centres undefined)
The z-score of the first is lower: -0.02 for the first, 0.28 for the second.

First: COc1ccc(NC(=O)CN(C)S(=O)(=O)c2ccccc2)cc1OC
Second: Cc1nnc(SCC(=O)Nn2cnnc2)s1
The z-score of the first is lower: -0.74 for the first, 0.2 for the second.

In the case of `Clc1ccc(C=NC23CN4CN(CN(C4)C2)C3)cc1`, the z-score is reported as 1.48.

With `Cc1ccc(OCC(=O)Nc2ccc(-c3nnc(-c4ccco4)o3)cc2)cc1` the z-score was -3.16 (active).
In the case of `COc1ccc(-c2cn3ccsc3n2)cc1`, the z-score is reported as -7.48 (active).
